# Laboratory results published in PubChem BioAssay (NCATS).
# Records with an inconclusive call do not appear. Entries that show only a call come without a potency. A number with no mark means an inactive call. Active and inactive are the calls of the source. Calls follow the shape of the dose curve; as a rule, active = well fitted curve in the direction sought with a large enough effect; inconclusive = small, poorly fitted or top-dose-only effect, or another doubt; inactive = no such curve, though single readings can be large; an effect the other way counts as inactive or inconclusive.
# Experiments:
# MCC-13 = test: qHTS assay to identify novel small-molecules to repurpose for Merkel cell carcinoma treatment (AID 1296009); conditions: MCC and control cell lines, CellTiter-Glo viability, 72 h; series mostly up to 46 µM; also: nearly all actives have a fitted effect of over 60% in size
# Method in brief: (§1)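 Cells exposed to NPC (8-point) and MIPE (11-point) compound dilutions for 72 hr at 37 degree celsius; viability read by CellTiter-Glo luminescence, normalized to no-cell and DMSO in-plate controls.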
# MCC-26 = test: as above; conditions: MCC and control cell lines, CellTiter-Glo viability, 72 h; series mostly up to 46 µM
# Method in brief: as §1
# MKL-1 = test: as above; conditions: MCC and control cell lines, CellTiter-Glo viability, 72 h; series mostly up to 46 µM
# Method in brief: as §1
# UISO = test: as above; conditions: MCC and control cell lines, CellTiter-Glo viability, 72 h; series mostly up to 46 µM
# Method in brief: as §1
# WaGa = test: as above; conditions: MCC and control cell lines, CellTiter-Glo viability, 72 h; series mostly up to 46 µM
# Method in brief: as §1
# C33A = test: Primary qHTS to identify gynecologic anti-cancer compounds using libraries of approved drugs and bioactive compounds (AID 1345084); conditions: Gynecologic cancer cell panel viability, ATPlite luminescence, 48 h; series mostly up to 57.5 µM; also: nearly all actives have a fitted effect of over 55% in size
# Method in brief: (§2)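 ATP-based viability (ATPlite), 1,000 cells/well, 16 h pre-incubation, 48 h compound at 37 C, 5% CO2, 15 min RT before read.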
# CAOV3 = test: as above; conditions: Gynecologic cancer cell panel viability, ATPlite luminescence, 48 h; series mostly up to 57.5 µM
# Method in brief: as §2
# CASKI = test: as above; conditions: Gynecologic cancer cell panel viability, ATPlite luminescence, 48 h; series mostly up to 57.5 µM
# Method in brief: as §2
# Es-2 = test: as above; conditions: Gynecologic cancer cell panel viability, ATPlite luminescence, 48 h; series mostly up to 57.5 µM
# Method in brief: as §2
# HeLa = test: as above; conditions: Gynecologic cancer cell panel viability, ATPlite luminescence, 48 h; series mostly up to 57.5 µM
# Method in brief: as §2
# JEG-3 = test: as above; conditions: Gynecologic cancer cell panel viability, ATPlite luminescence, 48 h; series mostly up to 57.5 µM
# Method in brief: as §2
# OV90 = test: as above; conditions: Gynecologic cancer cell panel viability, ATPlite luminescence, 48 h; series mostly up to 57.5 µM
# Method in brief: as §2
# PA-1 = test: as above; conditions: Gynecologic cancer cell panel viability, ATPlite luminescence, 48 h; series mostly up to 57.5 µM
# Method in brief: as §2
# Tov-21-G = test: as above; conditions: Gynecologic cancer cell panel viability, ATPlite luminescence, 48 h; series mostly up to 57.5 µM
# Method in brief: as §2
# Tov112D = test: as above; conditions: Gynecologic cancer cell panel viability, ATPlite luminescence, 48 h; series mostly up to 57.5 µM
# Method in brief: as §2
# [1] = Drug repurposing screens with cells derived from glioblastoma tumor samples (AID 1345199); conditions: GBM patient neurospheres viability, ATP luminescence, 48 h; for Potency: tumour line A; as to all read-outs here: nearly all actives have a fitted effect of over 40% in size
# Method in brief: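 Four patient lines of CD133+ GBM neurospheres were screened at several concentrations; hits were retested in those lines plus three slower-growing GBM lines, using 48-hour treatment and ATP-based viability.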
# MKL-2 = test: qHTS assay to identify novel small-molecules to repurpose for Merkel cell carcinoma treatment (AID 1296009); conditions: MCC and control cell lines, CellTiter-Glo viability, 72 h; series mostly up to 46 µM; also: nearly all actives have a fitted effect of over 60% in size
# Method in brief: as §1
# Hek293T = test: Primary qHTS to identify gynecologic anti-cancer compounds using libraries of approved drugs and bioactive compounds (AID 1345084); conditions: Gynecologic cancer cell panel viability, ATPlite luminescence, 48 h, control line for the selectivity index; series mostly up to 57.5 µM; also: nearly all actives have a fitted effect of over 55% in size
# Method in brief: as §2
# SKOV3 = test: as above; conditions: Gynecologic cancer cell panel viability, ATPlite luminescence, 48 h; series mostly up to 57.5 µM
# Method in brief: as §2
# [2] = at 45.9 µM (top of the series), tumour line B
# [3] = at 45.9 µM (top of the series), tumour line D
# Potency is read from the fitted curve at half-maximal effect.
smiles,measurement,setting,value
O=C(NC(=O)c1c(F)cccc1F)Nc1cc(Cl)c(OC(F)(F)C(F)C(F)(F)F)cc1Cl (configuration not stated),Potency,MCC-13,inactive
same,Potency,MCC-26,inactive
same,Potency,MKL-1,inactive
same,Potency,UISO,inactive
same,Potency,WaGa,inactive
same,Potency,C33A,inactive
same,Potency,CAOV3,inactive
same,Potency,CASKI,inactive
same,Potency,Es-2,inactive
same,Potency,HeLa,inactive
same,Potency,JEG-3,inactive
same,Potency,OV90,inactive
same,Potency,PA-1,inactive
same,Potency,Tov-21-G,inactive
same,Potency,Tov112D,inactive
same,"activity, negative = cell killing",[1]; [2],-8.74%
same,"activity, negative = cell killing",[1]; [3],-27.5%
same,Potency,[1],7.94 µM (active)
CCCCCCCCC(=O)NCc1ccc(O)c(OC)c1,Potency,MCC-13,inactive
same,Potency,MCC-26,inactive
same,Potency,MKL-1,inactive
same,Potency,MKL-2,inactive
same,Potency,UISO,inactive
same,Potency,WaGa,inactive
same,Potency,CASKI,inactive
same,Potency,HeLa,inactive
same,Potency,Hek293T,inactive
same,Potency,JEG-3,inactive
same,Potency,OV90,inactive
same,Potency,Tov-21-G,inactive
same,"activity, negative = cell killing",[1]; [2],-1.62%
same,"activity, negative = cell killing",[1]; [3],-6.9%
same,Potency,[1],12.6 µM (active)
CN1CCc2cc(Cl)c(O)cc2[C@H]2c3ccccc3CC[C@@H]21,Potency,MCC-13,inactive
same,Potency,MCC-26,inactive
same,Potency,MKL-1,inactive
same,Potency,MKL-2,inactive
same,Potency,UISO,inactive
same,Potency,C33A,inactive
same,Potency,CAOV3,inactive
same,Potency,CASKI,inactive
same,Potency,Es-2,inactive
same,Potency,HeLa,inactive
same,Potency,Hek293T,inactive
same,Potency,PA-1,inactive
same,Potency,SKOV3,inactive
same,Potency,Tov-21-G,inactive
same,Potency,Tov112D,inactive
same,"activity, negative = cell killing",[1]; [2],-22.7%
same,Potency,[1],11.2 µM (active)
CCN(Cc1ccc(Cl)nc1)/C(=C/[N+](=O)[O-])NC,Potency,MCC-13,inactive
same,Potency,MCC-26,inactive
same,Potency,MKL-1,inactive
same,Potency,MKL-2,inactive
same,Potency,UISO,inactive
same,Potency,WaGa,inactive
same,Potency,C33A,inactive
same,Potency,CASKI,inactive
same,Potency,Es-2,inactive
same,Potency,HeLa,inactive
same,Potency,Hek293T,inactive
same,Potency,JEG-3,inactive
same,Potency,OV90,inactive
same,Potency,PA-1,inactive
same,Potency,Tov-21-G,inactive
same,Potency,Tov112D,inactive
same,"activity, negative = cell killing",[1]; [2],-9.68%
same,"activity, negative = cell killing",[1]; [3],-5.99%
Oc1ccc2[nH]cc(CCCCN3CC=C(c4ccccc4)CC3)c2c1,Potency,MCC-13,inactive
same,Potency,MCC-26,inactive
same,Potency,MKL-1,8.41 µM (active)
same,Potency,MKL-2,5.96 µM (active)
same,Potency,UISO,8.41 µM (active)
same,Potency,WaGa,2.99 µM (active)
same,Potency,C33A,inactive
same,Potency,CASKI,inactive
same,Potency,Es-2,inactive
same,Potency,HeLa,inactive
same,Potency,JEG-3,inactive
same,Potency,OV90,inactive
same,Potency,SKOV3,inactive
same,Potency,Tov-21-G,inactive
same,Potency,Tov112D,inactive
C[C@]12C=CC(=O)C=C1CC[C@@H]1[C@@H]2CC[C@@]2(C)[C@H]1CC[C@]2(C)O,Potency,MCC-13,inactive
same,Potency,MCC-26,inactive
same,Potency,MKL-1,inactive
same,Potency,MKL-2,inactive
same,Potency,C33A,inactive
same,Potency,CASKI,inactive
same,Potency,Es-2,inactive
same,Potency,HeLa,inactive
same,Potency,Hek293T,inactive
same,Potency,JEG-3,inactive
same,Potency,OV90,inactive
same,Potency,PA-1,inactive
same,Potency,SKOV3,inactive
same,Potency,Tov-21-G,inactive
same,Potency,Tov112D,inactive
same,"activity, negative = cell killing",[1]; [2],-4.86%
same,"activity, negative = cell killing",[1]; [3],-22.4%
COc1cc(C[C@@H](C)N)c(OC)cc1C,Potency,MCC-13,inactive
same,Potency,MCC-26,inactive
same,Potency,MKL-1,inactive
same,Potency,MKL-2,inactive
same,Potency,UISO,inactive
same,Potency,WaGa,inactive
same,Potency,CAOV3,inactive
same,Potency,CASKI,inactive
same,Potency,Es-2,inactive
same,Potency,HeLa,inactive
same,Potency,Hek293T,inactive
same,Potency,JEG-3,inactive
same,Potency,PA-1,inactive
same,Potency,SKOV3,inactive
same,Potency,Tov-21-G,inactive
same,Potency,Tov112D,inactive
same,"activity, negative = cell killing","[1]; at 108 µM (top of the series), tumour line B",-21.2%
same,"activity, negative = cell killing","[1]; at 108 µM (top of the series), tumour line D",-18.9%
same,Potency,[1],31.6 µM (active)
CCCN(CCC)CCc1c[nH]c2ccccc12,Potency,MCC-13,inactive
same,Potency,MCC-26,inactive
same,Potency,MKL-1,inactive
same,Potency,MKL-2,inactive
same,Potency,WaGa,inactive
same,Potency,C33A,inactive
same,Potency,CAOV3,inactive
same,Potency,CASKI,inactive
same,Potency,Es-2,inactive
same,Potency,HeLa,inactive
same,Potency,Hek293T,inactive
same,Potency,JEG-3,inactive
same,Potency,Tov-21-G,inactive
same,Potency,Tov112D,inactive
same,"activity, negative = cell killing","[1]; at 91.6 µM (top of the series), tumour line B",-11.3%
same,"activity, negative = cell killing","[1]; at 91.6 µM (top of the series), tumour line D",-14%
same,Potency,[1],25.1 µM (active)
C[C@H](N)[C@H](O)c1ccc(O)c(O)c1,Potency,MCC-13,inactive
same,Potency,MCC-26,inactive
same,Potency,MKL-1,inactive
same,Potency,UISO,inactive
same,Potency,WaGa,inactive
same,Potency,C33A,inactive
same,Potency,CASKI,inactive
same,Potency,JEG-3,inactive
same,Potency,SKOV3,25.1 µM (active)
same,"activity, negative = cell killing",[1]; [2],-8.55%
same,"activity, negative = cell killing",[1]; [3],-15.2%
CCOC(=O)C1(c2ccccc2)CCN(CCc2ccc(N)cc2)CC1,Potency,MCC-13,inactive
same,Potency,MCC-26,inactive
same,Potency,MKL-1,inactive
same,Potency,MKL-2,inactive
same,Potency,WaGa,inactive
same,Potency,C33A,inactive
same,Potency,CAOV3,inactive
same,Potency,CASKI,inactive
same,Potency,Es-2,inactive
same,Potency,HeLa,inactive
same,Potency,Hek293T,inactive
same,Potency,JEG-3,inactive
same,Potency,OV90,inactive
same,Potency,PA-1,inactive
same,Potency,SKOV3,inactive
same,Potency,Tov-21-G,inactive
same,Potency,Tov112D,inactive
CCN(CC)Cc1nccn1-c1ccc([N+](=O)[O-])cc1C(=O)c1ccccc1Cl,Potency,MCC-13,inactive
same,Potency,MCC-26,inactive
same,Potency,MKL-1,inactive
same,Potency,MKL-2,inactive
same,Potency,UISO,inactive
same,Potency,WaGa,inactive
same,Potency,C33A,inactive
same,Potency,CASKI,inactive
same,Potency,Es-2,inactive
same,Potency,HeLa,inactive
same,Potency,Hek293T,inactive
same,Potency,JEG-3,inactive
same,Potency,SKOV3,inactive
same,Potency,Tov-21-G,inactive
same,Potency,Tov112D,inactive
same,"activity, negative = cell killing",[1]; [2],-21%
same,"activity, negative = cell killing",[1]; [3],-13.7%
same,Potency,[1],31.6 µM (active)
